Reference: PubChem BioAssay AID372 (MTDP, 2006)
About 770 (0.77%) of roughly 100,000 compounds were called active. This is one part of a sample in which actives are shown more often than they occur. Cut-off read from the data, not from the text of the source: active = inhibition above about 50%; inactive = the rest.

The compounds below were run against Gag-Pol polyprotein (Human immunodeficiency virus type 1 group M subtype B (isolate HXB2)) (UniProt P04585) (assay: RNase H inhibition, HIV 1 Gag Pol polyprotein, FRET biochemical assay, screening (AID 372)). Settings: HIV-1 RT RNase H, FRET RNA/DNA substrate fluorescence; at 10 µM; hits give high values.
For `O=C(NC(=S)Nc1nc(-c2cccc([N+](=O)[O-])c2)cs1)c1ccc(Cl)cc1`, the inhibition was 35% (inactive).
For `CCOC(=O)c1c2c(n(C)c1C)C=C(Br)C(=O)C2=O`, the inhibition was 4% (inactive).
In the case of `Oc1c(Br)ccc(Cl)c1C=Nc1cccc2nsnc12`, the inhibition is reported as 8% (inactive).
With `O=C(/C=C/c1ccc(-c2cc(Cl)ccc2Cl)o1)c1ccc(F)cc1` the inhibition was 52% (active).
For `Cc1cccc(-n2c(CCN3C(=O)c4ccccc4C3=O)nc3ccccc3c2=O)n1`, the inhibition was 14% (inactive).
In the case of `CC(NC(=O)CN1C(=O)c2ccccc2C1=O)c1ccccc1` (stereo not given), the inhibition is reported as 3% (inactive).
`NC(=O)c1c(N)sc2c1CCCCCC2` was tested, and the inhibition was 20% (inactive).
`COc1ccc(Cc2nc3ccccc3c(=O)n2/N=C/c2c[nH]c3ccccc23)cc1OC` was tested, and the inhibition was 52% (active).
For `CCc1ccccc1N1C(=O)/C(=C/c2ccc(N3CCCCC3)o2)C(=O)NC1=S`, the inhibition was 19% (inactive).
`CC1CCCN(C2=NC(=O)/C(=C\c3cccc(O)c3)S2)C1` (stereo not given) was tested, and the inhibition was 12% (inactive).
For `C#CCOc1ccc(C=C2C(=O)NC(=S)NC2=O)cc1Br`, the inhibition was 19% (inactive).
`CCN(CC)c1ccc(N=Cc2c[nH]c3ccccc23)cc1` was tested, and the inhibition was 4% (inactive).
In the case of `COc1ccc(OC)c(C(=S)N2CCOCC2)c1`, the inhibition is reported as 11% (inactive).
`Cc1sc(NS(=O)(=O)c2ccc([N+](=O)[O-])cc2)nc1-c1ccc(Br)cc1` was tested, and the inhibition was 12% (inactive).
For `NC(=O)c1c(NC(=O)c2ccc(S(=O)(=O)N3CCCCC3)cc2)sc2c1CCCC2`, the inhibition was 53% (active).
In the case of `Cc1cc(C)c(N2C(=O)c3ccc(-c4nc5ccccc5c(=O)o4)cc3C2=O)c(C)c1`, the inhibition is reported as 54% (active).
For `O=C(O)c1cccc(N2C(=O)c3ccc4c5c(ccc(c35)C2=O)CC4)c1`, the inhibition was 56% (active).
With `O=C(N/N=C/c1cccc(O)c1O)c1ccccc1` the inhibition was 31% (inactive).
For `O=C(NC(=S)Nc1cccc(C(F)(F)F)c1)c1ccc(-c2ccc(Cl)cc2)o1`, the inhibition was 10% (inactive).
With `Cc1cccc2c(N=NC(=O)COc3cccc(Br)c3)c(O)n(C)c12` the inhibition was 20% (inactive).
With `COc1cc(/C=C2\SC(=S)NC2=O)cc(Br)c1OC` the inhibition was 5% (inactive).
In the case of `Clc1ccc(C2C=C(c3cccs3)Nc3nnnn32)cc1` (stereo not given), the inhibition is reported as 3% (inactive).
In the case of `O=C(O)c1cc(NS(=O)(=O)c2ccc(NCCCN3CCOCC3)c([N+](=O)[O-])c2)cc(C(=O)O)c1`, the inhibition is reported as 4% (inactive).
In the case of `CCOC(=O)c1ccc2[nH]c(C)c(C/C=C(/C)Cl)c(=O)c2c1`, the inhibition is reported as 0% (inactive).
With `COc1cccc(/C=C2/SC(=O)N(CNc3ccc(Br)cc3C)C2=O)c1` the inhibition was 58% (active).
